Screens as filed in PubChem BioAssay.
Most compounds without a hit are left out; they make up all but 3% or so of the library.
Tau FP inhib = tau fibrillization inhibition (FP) | K18 P301L tau heparin fibrillization, Alexa594 FP, 6 h | Potency, µM (titrated, usually from 57.7 µM), for inactives: at the top dose activity, negative = inhibition, actives largely listed as inhibitors | P10636 | AID 1468 | actives 0.39% (n = 280,000); further: nearly all actives have a fitted effect of over 55% in size
Target sequence (P10636 561-689 P618L limits assumed): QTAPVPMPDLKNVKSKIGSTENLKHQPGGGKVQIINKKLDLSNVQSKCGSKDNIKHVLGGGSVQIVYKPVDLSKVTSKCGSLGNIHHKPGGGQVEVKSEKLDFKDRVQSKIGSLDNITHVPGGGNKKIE
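FP of Alexa 594-tau after heparin (20 uM) induction. Substrate: human K18 P301L, 15 uM unlabeled, 0.24 uM labeled. Buffer 100 mM sodium acetate pH 7. 6 hr, 37 C.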
Tau fluor counter = counter-screen for tau fibril formation inhibitors; tau K18 P301L Alexa594 fluorescence, heparin fibrillization; AID 1463; actives 0.93% (n = 280,000); Potency, µM (series often up to 57.7 µM), for inactives: at the highest dose activity change, negative = decrease; further: nearly all actives have a fitted effect of over 55% in size
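Human tau K18 P301L (15 uM unlabeled, 0.24 uM Alexa 594-labeled) in 100 mM sodium acetate pH 7 with 20 uM heparin, 6 hr at 37 C. ThT 30 uM added, 1 hr ambient; Alexa 594 FP and total fluorescence read at 555/632 nm.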
TRb SRC2 PPI = TRbeta-SRC2 interaction inhibition; TRbeta-SRC2 peptide binding, fluorescence polarization; receptor liganded with 1 µM T3; actives 0.065% (n = 280,000); Potency, µM (doses to about 106 µM), inactives show at the top dose activity change, negative = inhibition, usual class: inhibitors; P10828;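 further: plate controls were bound peptide for no effect and peptide without receptor for full effect; nearly all actives have a fitted effect of over 50% in size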
Target sequence (P10828 whole entry, looked up): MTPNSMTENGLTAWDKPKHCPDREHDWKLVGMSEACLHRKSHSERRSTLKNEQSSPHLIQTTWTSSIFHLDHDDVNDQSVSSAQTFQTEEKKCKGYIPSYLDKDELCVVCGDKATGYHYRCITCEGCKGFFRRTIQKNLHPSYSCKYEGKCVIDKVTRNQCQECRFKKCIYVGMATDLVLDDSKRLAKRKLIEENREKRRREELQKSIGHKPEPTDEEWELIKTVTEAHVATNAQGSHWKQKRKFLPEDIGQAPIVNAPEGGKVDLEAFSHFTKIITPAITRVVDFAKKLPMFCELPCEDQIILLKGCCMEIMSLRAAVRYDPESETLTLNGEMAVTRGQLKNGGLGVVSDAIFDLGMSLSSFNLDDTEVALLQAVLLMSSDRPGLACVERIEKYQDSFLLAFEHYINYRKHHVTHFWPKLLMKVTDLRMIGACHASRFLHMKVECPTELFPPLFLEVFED
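TRb LBD 0.6 uM + Texas Red SRC2 peptide 20 nM, 1 uM T3, Tris buffer w/ 5% DMSO; compound pinned, 5 h RT; FP read ex 555/em 632; normalized to unbound and bound controls.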
Tau fibril ThT = tau fibrillization inhibition (ThT binding) | recombinant tau K18 P301L, heparin-induced fibrillization, ThT fluorescence | actives 2.1% (n = 270,000) | Potency, µM (series often up to 57.4 µM), inactives show top-dose activity, negative = inhibition, actives largely listed as inhibitors; further: nearly all actives have a fitted effect of over 55% in size
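Using a mix of unlabeled (15 uM) and Alexa 594-labeled (0.24 uM) tau K18 P301L, heparin-triggered fibrillization over 6 hr at 37 C was scored by ThT fluorescence.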
TR SRC2 fluor cs = counter-screen for TRb-SRC2 inhibitors: fluorescence interference; TRb/SRC2 Texas Red total fluorescence interference; Potency, µM (series often up to 106 µM), inactives show at the top dose fluorescence change, negative = quenching; actives 0.29% (n = 280,000); AID 1479; active means well fitted curve in either direction with a large enough effect; inconclusive means small, poorly fitted or top-dose-only effect
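Flags fluorescent or light-absorbing compounds by total fluorescence, S + 2P, at 555 nm excitation and 632 nm emission. Mixture: 20 nM Texas Red SRC2 peptide, 0.6 uM human TRb LBD, 1 uM T3, 5% DMSO; compound exposure 5 h at ambient temperature.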
Numbers without * were called inactive; u = inconclusive; x = not tested or not shown; [ ] = remark or other dose. Unless noted, the call rests on the fitted dose curve; in most records, active means well fitted curve in the direction sought with a large enough effect; inconclusive means small, poorly fitted or top-dose-only effect, or another doubt; inactive means no such curve, though single readings can be large; an effect the other way counts as inactive or inconclusive. Unless noted, on the % scale 0 is the no-effect control and ±100 the full control effect; potency means the concentration at half of the fitted maximal effect.

SMILES	Tau FP inhib	Tau fluor counter	TRb SRC2 PPI	Tau fibril ThT	TR SRC2 fluor cs
CCn1c2ccccc2c2cc(NC(=O)c3cccc(OC)c3)ccc21	10.2%	12.6µM*[quencher]	6.2%	u	-8.2%
COC(=O)c1c(-c2cccs2)csc1NC(=O)c1cc(OC)c(OC)c(OC)c1	u	-20.2%	2.4%	11.2µM*	-15.2%
COC(=O)c1c(-c2cccs2)csc1NC(=O)c1ccc(C)cc1	u	-24.7%	0.3%	31.6µM*	-9.8%
O=C(CCCOc1ccc(Cl)cc1Cl)N/N=C/c1ccccc1	-0.4%	2.5%	6.3%	6.1%	-4.5%
Cc1ccc(S(=O)(=O)N2CCc3nc(COc4ccccc4)c4c(c3C2)CO[C@@H](C)C4)cc1	-2.0%[11.6 µM]	-15.2%[11.6 µM]	4.1%[11.2 µM]	-13.0%[11.5 µM]	-1.6%[11.2 µM]
OC1CCC(C2CCCCC2)CC1 (stereo unspecified)	x	x	-1.4%[201 µM]	x	-10.4%[201 µM]
Cc1[nH]n(-c2ccccc2)c(=S)c1C=Nc1ccc([N+](=O)[O-])cc1	u	-19.0%	-1.9%	25.1µM*	0.7%
S=C(Nc1ccc(Oc2ccccc2)cc1)NC1CCCCCC1	-7.8%	u	-10.0%	-6.2%	-1.2%
Nc1ncc([N+](=O)[O-])c(Oc2ccccc2F)n1	5.0%	-26.4%	-1.9%	u	-6.4%
N=C1/C(=C\c2coc3ccccc3c2=O)C(=O)N=C2SC=CN12	-3.8%	-27.7%	0.3%	u	-6.4%
O=Nc1ccc(O)c2ncccc12	u	-29.0%	7.8%	u	-5.5%
Cc1cccc(NC(=O)Cn2c(=O)c3cccn3c3ccccc32)c1C	17.8µM*	u	2.3%	-9.9%	5.3%
O=[N+]([O-])c1ccc(/C=N/Nc2ccc3ccccc3c2)o1	u	3.55µM*[quencher]	7.5%	3.16µM*	4.1%
COc1ccc(OC)c(C2CC(=O)N3CN(c4cccc(Cl)c4)CSC3=C2C#N)c1 (stereo unspecified)	u	u	0.5%	28.2µM*	-4.7%
CCCCn1c(/C=N/Nc2nc3ccccc3[nH]2)nc2ccccc21	9.3%	u	-2.3%	u	-4.1%
CCOC(=O)c1ccc(CN(Cc2ccccc2C)S(=O)(=O)c2ccc(F)c(C)c2)cc1	-3.4%	-12.8%	3.4%	-4.2%	1.0%
Cc1ccc(CSc2cn(CCNC(=O)c3cccs3)c3ccccc23)cc1	-6.3%	8.91µM*[quencher]	8.6%	u	-9.7%
CCOc1ccc(-c2nonc2NC(=O)c2oc3ccc(F)cc3c2C)cc1	-11.2%	-14.0%	-16.2%	7.4%	0.794µM*[quencher]
CCN(CC)S(=O)(=O)c1ccc(C(=O)NCCSc2c(-c3ccc(F)cc3)[nH]c3ccccc23)cc1	-3.6%	4.47µM*[quencher]	-4.9%	-6.4%	-2.0%
COC(=O)C1=C(C(=O)OC)SC2(S1)C(C(=O)OC)=C(C(=O)OC)SC1=C2c2cc(C)ccc2NC1(C)C	u	u	-9.8%	12.6µM*	-1.9%
COc1ccc(-n2c(-c3ccc(C)cc3)cc3c2CC(C)(C)CC3=O)cc1Cl	-13.5%	-6.7%	6.1%	-11.1%	-2.4%
COc1ccc(/C=N/Nc2nc3ccccc3[nH]2)cc1OC	u	u	1.2%	12.6µM*	-8.1%
Cc1ccc2c(c1)-c1c(cnn1CC(=O)N1CCN(c3cccc(C(F)(F)F)c3)CC1)CO2	0.0%	-4.7%	2.9%	u	-15.8%
COc1ccc(N=Nc2c(C)[nH][nH]c2=O)cc1	1.6%	-11.6%	-8.5%	8.91µM*	-5.7%
O=C(/C=C/c1ccco1)NC(=S)Nc1ccc(N2CCCC2)cc1	-12.8%	u	-2.9%	3.55µM*	-2.7%
SMILES	Tau FP inhib	Tau fluor counter	TRb SRC2 PPI	Tau fibril ThT	TR SRC2 fluor cs
COc1cccc(NC(=O)Nc2cc(NC(=O)Nc3cccc(OC)c3)c(C)nc2C)c1	22.4µM*	11.2µM*[quencher]	-1.1%	9.1%	-2.6%
CSC1=NSC2=NC(=O)/C(=C/c3coc4ccccc4c3=O)C(=N)N12	u	u	u	17.8µM*	u
Cc1oc2ccc(O)cc2c1C(=O)c1ccc([N+](=O)[O-])cc1	12.6%	-25.2%	1.6%	-13.1%	0.0%
O=[N+]([O-])c1cc(-c2ncccn2)c([N+](=O)[O-])s1	14.2%	u	-1.6%	11.2µM*	-4.2%
Nc1cc(=O)[nH]c(=S)n1-c1ccccc1	-4.1%	-1.4%	-7.1%	2.0%	-2.9%
O=c1ccc2ccccc2[nH]1	x	x	-3.4%	x	-3.7%
CCN(Cc1ccccc1)c1ccc(/C=N/NC(=O)c2cccc(S(=O)(=O)N3CCOCC3)c2)cc1	17.4%	-29.6%	-3.9%	-8.9%	-1.0%
C=CCn1c(/N=C/c2ccc(N(C)C)cc2)nc2ccccc21	2.3%	-2.8%	1.7%	1.1%	-0.2%
O=C(N/N=C/c1c[nH]c2ccccc12)c1cc(-c2ccc3ccccc3c2)n[nH]1	6.4%	5.2%	15.8%	3.1%	-3.1%
C/C=C/c1ccc(OCC(=O)O)c(OC)c1	-3.1%	-2.2%	-5.6%	-7.8%	-3.7%
S=C(c1ccc(-c2ccccc2Cl)o1)N1CCOCC1	-13.6%	u	-0.9%	25.1µM*	1.8%
O=Cc1sc(=O)n(Cc2cccc(C(=O)O)c2)c1Cl	10µM*	-8.8%	0.4%	12.6µM*	-1.5%
COc1ccccc1C(C[N+](=O)[O-])c1c[nH]c2ccccc12 (stereo unspecified)	u	31.6µM*[quencher]	-0.7%	-6.5%	0.3%
CCOC(=O)N1CCN(c2cc(C)c(C(C)=O)cc2F)CC1	1.8%	2.7%	-18.3%	u	-0.6%
COc1cccc(OCCCCn2c(-c3ccc(Cl)cc3)nc3ccccc3c2=O)c1	-10.2%	-9.6%	2.0%	0.7%	2.0%
Cc1nc(S/C(=C/c2ccc(-c3ccc(C(=O)O)cc3)o2)C(=O)O)n[nH]1	-14.4%	-13.3%	0.9%	4.47µM*	-21.5%
CCOC(=O)c1sc(NC(=O)CSc2nc(C)cc(-c3ccccc3)n2)c(C#N)c1C	u	u	-11.6%	35.5µM*	-1.8%
C=C(C)COc1ccc(-c2[nH]ncc2Oc2ccc(OC)cc2)c(O)c1	u	7.94µM*[quencher]	0.4%	u	-2.0%
CCc1cccc(NCc2ccccc2-c2nnc(-c3ccccc3Cl)o2)c1	-6.6%	-21.2%	-2.3%	-7.0%	0.0%
CCOc1ccccc1CNC(=O)c1cnc2sc(N3CCOCC3)nn2c1=O	-6.5%	-4.1%	3.1%	-1.9%	-1.8%
